# Assay results as given in PubChem BioAssay (Tox21).
# A number with no mark means an inactive call. Inconclusive results are not listed. A call without a number means that no potency is given here. Calls of active or inactive are those of the source. Unless noted, calls come from the whole dose curve; as a rule, active = well fitted curve in the direction sought with a large enough effect in the repeat runs; inconclusive = weak or mixed curves; inactive = no such curve, though single readings can be large; an effect the other way counts as inactive or inconclusive.
# Tests used:
# [1] = qHTS assay to identify small molecule agonists of the estrogen receptor alpha (ER-alpha) signaling pathway in the presence of an antagonist - cell viability counter screen (AID 1259386);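 note: cells exposed to compounds for 22 h at 37 °C before the viability read; nearly all actives have a fitted effect of over 30% in size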; note: potency is the fitted concentration of half-maximal effect
# How it was run: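 VM7Luc4E2 cells (endogenous full-length ER-alpha, 4×ERE-luciferase) were held 5 days in phenol red-free medium with 10% charcoal-stripped FBS, plated, then given 10.0nM ICI-182,780 and compounds at 15 concentrations for 22hr at 37C; viability read by CellTiter-Fluor fluorescence.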
# [2] = target: Progesterone receptor (Homo sapiens) (UniProt P06401); assay: qHTS assay to identify small molecule agonists of the progesterone receptor (PR) signaling pathway (AID 1346784; calls by dose curve; note: nearly all actives have a fitted effect of over 30% in size)
# Sequence of Progesterone receptor (Homo sapiens) (P06401 whole entry, looked up): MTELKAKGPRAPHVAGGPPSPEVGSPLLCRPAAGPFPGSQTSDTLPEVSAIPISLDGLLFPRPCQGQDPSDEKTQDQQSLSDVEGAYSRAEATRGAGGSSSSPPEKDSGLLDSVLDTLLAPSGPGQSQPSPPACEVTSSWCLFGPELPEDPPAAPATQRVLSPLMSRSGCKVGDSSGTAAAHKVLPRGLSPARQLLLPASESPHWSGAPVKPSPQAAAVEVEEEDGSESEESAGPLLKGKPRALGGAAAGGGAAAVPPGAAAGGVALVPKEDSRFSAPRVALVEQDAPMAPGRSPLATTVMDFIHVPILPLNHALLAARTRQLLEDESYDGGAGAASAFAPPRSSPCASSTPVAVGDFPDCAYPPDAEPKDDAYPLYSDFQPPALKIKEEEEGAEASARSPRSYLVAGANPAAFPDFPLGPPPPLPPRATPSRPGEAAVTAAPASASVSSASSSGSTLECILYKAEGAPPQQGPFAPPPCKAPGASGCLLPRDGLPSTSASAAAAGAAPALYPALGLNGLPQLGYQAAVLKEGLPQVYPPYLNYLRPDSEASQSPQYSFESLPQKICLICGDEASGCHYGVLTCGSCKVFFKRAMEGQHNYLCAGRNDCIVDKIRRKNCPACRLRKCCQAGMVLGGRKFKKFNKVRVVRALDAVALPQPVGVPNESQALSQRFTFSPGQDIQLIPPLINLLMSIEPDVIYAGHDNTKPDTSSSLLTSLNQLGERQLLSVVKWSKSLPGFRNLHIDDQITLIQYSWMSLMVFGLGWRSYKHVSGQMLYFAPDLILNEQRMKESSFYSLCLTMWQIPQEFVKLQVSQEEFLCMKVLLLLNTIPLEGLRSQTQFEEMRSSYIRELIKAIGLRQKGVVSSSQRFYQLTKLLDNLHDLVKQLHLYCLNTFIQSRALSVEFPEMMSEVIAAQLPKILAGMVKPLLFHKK
# How it was run: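 Agonist mode, quantitative HTS format in a HEK 293T line expressing a UAS-controlled beta-lactamase reporter; 16 hr compound exposure at 37C in 2% charcoal-stripped FBS, then LiveBLAzer B/G FRET fluorescence.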
# [3] = target: Progesterone receptor (Homo sapiens) (UniProt P06401); assay: qHTS assay to identify small molecule antagonists of the progesterone receptor (PR) signaling pathway (AID 1346795; active = well fitted inhibition curve with a large enough effect in the signal ratio in the repeat runs, not every such curve was filed as active; the % refers to the signal ratio)
# How it was run: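 HEK293T PR-UAS-bla reporter cells in charcoal-stripped serum (2%) received compound after a 6 hr settling period, followed by R5020 agonist at 1 nM final; 16 hr incubation preceded the FRET substrate step and fluorescence measurement.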
# [4] = qHTS assay to identify small molecule antagonists of the progesterone receptor (PR) signaling pathway - cell viability counter screen (AID 1346798); note: series mostly up to about 92 µM; nearly all actives have a fitted effect of over 50% in size
# How it was run: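 Same-well multiplex: after 16 hr at 37C with compound and R5020 stimulation, HEK293T cells carrying a UAS-bla reporter received LiveBLAzer substrate (2 hr RT), then CellTiter-Glo (30 min RT) for luminescent viability.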
# [5] = qHTS assay to identify small molecule agonists of the progesterone receptor (PR) signaling pathway - cell viability counter screen (AID 1346799; calls by dose curve; note: nearly all actives have a fitted effect of over 45% in size)
# How it was run: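 Counter screen for cytotoxicity: compound-treated PR-UAS-bla HEK293T cells (16 hr, 37C, 5% CO2) were assayed with CellTiter-Glo, luminescence measured after 30 min at room temperature.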
# [6] = qHTS assay to identify small molecule antagonists of the TGF-beta/Smad signaling pathway - cell viability counter screen (AID 1346824); note: nearly all actives have a fitted effect of over 50% in size
# How it was run: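 SBE-bla HEK 293T cells, incubated overnight, then compound plus 0.25 ng/mL TGF-beta1 (stock added) for 5 hr at 37 C. Viability was read in the same wells by CellTiter-Glo luminescence after 30 min at room temperature.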
# [7] = qHTS assay to identify small molecule agonists of the TGF-beta/Smad signaling pathway - cell viability counter screen (AID 1346829); note: top concentration of the series differs between compounds; nearly all actives have a fitted effect of over 45% in size
# How it was run: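 After overnight seating at 37 C and 5% CO2, reporter cells got compounds for 5 hr and FRET substrate for 2 hr; cell viability then came from CellTiter-Glo luminescence.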
# [8] = qHTS assay to identify small molecule agonists of the TGF-beta/Smad signaling pathway (AID 1346859; active = well fitted activation curve with a large enough effect in the signal ratio in the repeat runs, not every such curve was filed as active; the % refers to the signal ratio; note: series mostly up to about 77 µM)
# How it was run: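 Smad-responsive beta-lactamase reporter cells (HEK 293T) received compounds from DMSO stocks after overnight attachment, were incubated 5 hr, then treated 2 hr with FRET substrate before dual-emission fluorescence measurement (405 nm excitation).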
# [9] = target: Thyrotropin-releasing hormone receptor (Homo sapiens) (UniProt P34981); assay: qHTS assay to identify small molecule antagonists of the thyrotropin-releasing hormone receptor (TRHR) signaling pathway (AID 1346877; active = well fitted inhibition curve with a large enough effect in the repeat runs, not every such curve was filed as active; note: series mostly up to about 51 µM)
# Sequence of Thyrotropin-releasing hormone receptor (Homo sapiens) (P34981 whole entry, looked up): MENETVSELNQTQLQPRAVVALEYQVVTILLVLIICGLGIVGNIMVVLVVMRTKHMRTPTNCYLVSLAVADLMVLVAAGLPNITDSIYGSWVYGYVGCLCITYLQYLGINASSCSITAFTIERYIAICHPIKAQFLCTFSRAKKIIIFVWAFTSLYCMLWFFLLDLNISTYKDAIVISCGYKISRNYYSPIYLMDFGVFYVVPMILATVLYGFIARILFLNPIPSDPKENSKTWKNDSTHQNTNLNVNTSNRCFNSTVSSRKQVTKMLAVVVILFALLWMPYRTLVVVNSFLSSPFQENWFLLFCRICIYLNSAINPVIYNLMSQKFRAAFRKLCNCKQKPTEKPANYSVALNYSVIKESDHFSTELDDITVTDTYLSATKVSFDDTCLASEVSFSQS
# How it was run: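 TRHR-expressing HEK293 cells were seeded, cultured 18 h at 37 °C, then loaded with calcium dye for 2 h. Compounds were pre-incubated 5 min at room temperature before 1 nM TRH (final) was added, and kinetic fluorescence was recorded for 3 min.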
# [10] = target: Thyrotropin-releasing hormone receptor (Homo sapiens) (UniProt P34981); assay: qHTS assay to identify small molecule agonists of the thyrotropin-releasing hormone receptor (TRHR) signaling pathway (AID 1346891; calls by dose curve; note: series mostly up to about 58 µM)
# How it was run: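 Agonist-mode calcium mobilisation screen: TRHR-transfected HEK293 cells cultured overnight (18 h), dye-loaded for 2 h at 37 °C, exposed to compounds, and monitored by fluorescence for 3 min.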
# [11] = Human pregnane X receptor (PXR) small molecule agonists, qHTS cell viability counter screen (AID 1346977); note: nearly all actives have a fitted effect of over 50% in size; note: potency is the fitted concentration of half-maximal effect
# How it was run: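 Measures live-cell protease fluorescence (CellTiter-Fluor) in PXR-Luc HepG2 cells treated 24hr with compounds at 37C. Cells had 5hr to attach before pin transfer of DMSO solutions.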
# [12] = Caspase-3/7 induction in HepG2 cells by small molecules, qHTS assay (AID 1346978); note: nearly all actives have a fitted effect of over 15% in size
# How it was run: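 Wild-type HepG2 cells, 2,000/well, settled 5 hr at 37 C and 5% CO2, then compound-treated for 17 hr; caspase-3/7 activity read by luminescent Caspase-Glo 3/7 after 30 min at room temperature.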
# [13] = Caspase-3/7 induction in CHO-K1 cells by small molecules, qHTS cell viability counter screen (AID 1346979); note: nearly all actives have a fitted effect of over 35% in size; note: potency is the fitted concentration of half-maximal effect
# How it was run: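 In the same wells as the caspase read, viability of compound-treated wild-type CHO-K1 cells was assessed using CellTiter-Fluor, added after 16hr at 37C and measured by fluorescence following 1hr further incubation.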
# [14] = Caspase-3/7 induction in CHO-K1 cells by small molecules, qHTS assay (AID 1346980); note: nearly all actives have a fitted effect of over 15% in size
# How it was run: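 Wild-type CHO-K1 cells exposed to compounds for 17hr at 37 C, 5% CO2. Caspase-3/7 activity then measured by Caspase-Glo 3/7 luminescence after 30min at room temperature.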
# [15] = Caspase-3/7 induction in HepG2 cells by small molecules, qHTS cell viability counter screen (AID 1346981); note: nearly all actives have a fitted effect of over 30% in size; note: potency is the fitted concentration of half-maximal effect
# How it was run: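 Wild-type HepG2 cells (2,000/well) were allowed to settle for 5 hr at 37 C, 5% CO2, then dosed with compounds in DMSO by pin transfer. After 16 hr at 37 C, CellTiter-Fluor was added and fluorescence read 1 hr later.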
# [16] = target: Nuclear receptor subfamily 1 group I member 2 (Homo sapiens) (UniProt O75469); assay: Human pregnane X receptor (PXR) small molecule agonists, qHTS assay (AID 1346982); note: nearly all actives have a fitted effect of over 35% in size; note: potency is the fitted concentration of half-maximal effect
# Sequence of Nuclear receptor subfamily 1 group I member 2 (Homo sapiens) (O75469 whole entry, looked up): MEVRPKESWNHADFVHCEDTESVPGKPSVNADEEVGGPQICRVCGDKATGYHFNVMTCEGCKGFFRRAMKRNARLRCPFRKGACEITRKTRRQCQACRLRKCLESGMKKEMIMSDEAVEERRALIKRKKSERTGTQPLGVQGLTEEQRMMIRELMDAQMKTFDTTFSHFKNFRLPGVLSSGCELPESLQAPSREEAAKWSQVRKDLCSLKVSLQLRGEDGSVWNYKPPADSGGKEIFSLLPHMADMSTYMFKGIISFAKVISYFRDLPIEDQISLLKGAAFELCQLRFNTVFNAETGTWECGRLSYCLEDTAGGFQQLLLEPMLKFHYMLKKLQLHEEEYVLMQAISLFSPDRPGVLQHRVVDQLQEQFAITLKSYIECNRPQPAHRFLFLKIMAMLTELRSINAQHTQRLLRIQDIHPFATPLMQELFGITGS
# How it was run: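 PXR-Luc HepG2 cells (CYP3A4 promoter-driven luciferase) were seeded in medium with 5% charcoal-stripped FBS, left 5 hr at 37 C, then exposed to compounds in DMSO for 24 hr. Luminescence was read after ONE-Glo addition.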
# [17] = target: Nuclear receptor subfamily 1 group I member 2 (Homo sapiens) (UniProt O75469); assay: CYP3A4 induction through human pregnane X receptor (PXR) by small molecules, qHTS assay (AID 1346984); note: nearly all actives have a fitted effect of over 40% in size
# How it was run: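 DPX-2 cells (HepG2 co-transfected with PXR and CYP3A4 promoter-luciferase) treated with compounds 24 h at 37C; luciferin-IPA CYP3A4 substrate 3uM final added for 3 h, then One-Glo; luminescence read. qHTS format.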
# [18] = target: Nuclear receptor subfamily 1 group I member 2 (Homo sapiens) (UniProt O75469); assay: Human pregnane X receptor (PXR) activation by small molecules, qHTS assay (AID 1346985); note: nearly all actives have a fitted effect of over 40% in size
# How it was run: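 DPX-2 cells (HepG2 co-transfected with a PXR response element and a CYP3A4-promoter luciferase construct) were seeded at 2,000 per well, rested 5 hr at 37C, then exposed to DMSO-dissolved compounds for 24 hr. Activation was read as luciferase luminescence.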
# [19] = target: Cytochrome P450 2D6 (Homo sapiens) (UniProt P10635); assay: Cytochrome P450 Family 2 Subfamily D Member 6 (CYP2D6) small molecule antagonists: luciferase reporter qHTS assay (AID 1671196); note: nearly all actives have a fitted effect of over 50% in size; note: potency is the fitted concentration of half-maximal effect
# Sequence of Cytochrome P450 2D6 (Homo sapiens) (P10635 whole entry, looked up): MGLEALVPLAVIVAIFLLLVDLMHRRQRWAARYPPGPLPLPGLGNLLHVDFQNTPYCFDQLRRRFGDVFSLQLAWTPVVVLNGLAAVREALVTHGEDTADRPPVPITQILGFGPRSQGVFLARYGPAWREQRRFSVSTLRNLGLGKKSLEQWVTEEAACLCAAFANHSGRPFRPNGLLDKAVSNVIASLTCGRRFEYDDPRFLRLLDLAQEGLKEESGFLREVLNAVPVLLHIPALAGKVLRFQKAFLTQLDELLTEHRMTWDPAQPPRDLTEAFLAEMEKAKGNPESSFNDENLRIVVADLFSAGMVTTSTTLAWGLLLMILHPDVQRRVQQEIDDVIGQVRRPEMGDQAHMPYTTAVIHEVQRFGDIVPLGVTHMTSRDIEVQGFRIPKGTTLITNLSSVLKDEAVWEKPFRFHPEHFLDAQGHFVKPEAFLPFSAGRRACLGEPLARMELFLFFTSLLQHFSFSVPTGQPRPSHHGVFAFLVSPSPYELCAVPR
# How it was run: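 CYP2D6 enzyme–substrate mix was held with compound for 10 min at room temperature, then NADPH regeneration solution was added and the reaction ran 1 h at room temperature. Luciferin product was detected by luminescence after 20 min with detection reagent.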
SMILES,Potency [1],Potency [2],Potency [3],Potency [4],Potency [5],Potency [6],Potency [7],Potency [8],Potency [9],outcome [10],Potency [11],Potency [12],Potency [13],Potency [14],Potency [15],Potency [16],Potency [17],Potency [18],Potency [19]
CC(CCc1ccccc1)NCC(O)c1ccc(O)c(C(N)=O)c1 (stereo not drawn),27.3 µM (active),inactive,inactive,inactive,inactive,inactive,inactive,inactive,inactive,inactive,43.3 µM (active),inactive,43.3 µM (active),inactive,27.3 µM (active),17.2 µM (active),inactive,inactive,0.564 µM (active)
Cc1ccc(C(=O)O)cc1,inactive,inactive,inactive,inactive,inactive,inactive,inactive,inactive,inactive,inactive,inactive,inactive,–,inactive,inactive,inactive,–,–,–
CCCCOC(=O)CC,inactive,inactive,inactive,inactive,inactive,inactive,inactive,inactive,inactive,inactive,inactive,inactive,inactive,inactive,inactive,inactive,–,–,inactive
O=[N+]([O-])c1cccc(C(F)(F)F)c1,inactive,inactive,inactive,inactive,inactive,inactive,inactive,inactive,inactive,inactive,–,inactive,–,inactive,inactive,inactive,–,–,inactive
C=CC(=O)OCCOC(=O)C=C,inactive,inactive,inactive,inactive,inactive,inactive,inactive,inactive,inactive,inactive,inactive,inactive,–,inactive,inactive,inactive,–,–,inactive
CCC(=O)C(=O)CC,inactive,inactive,inactive,inactive,inactive,inactive,inactive,inactive,inactive,inactive,–,inactive,inactive,inactive,inactive,18 µM (active),–,–,inactive
CN(C)C(=O)COC(=O)Cc1ccc(OC(=O)c2ccc(N=C(N)N)cc2)cc1,inactive,inactive,inactive,inactive,inactive,inactive,inactive,inactive,inactive,inactive,–,inactive,–,inactive,inactive,inactive,inactive,inactive,inactive
CCCC1CCC(=O)CC1,inactive,inactive,inactive,inactive,inactive,inactive,inactive,inactive,inactive,inactive,inactive,inactive,inactive,inactive,inactive,inactive,–,–,inactive
NC(=S)NC(N)=S,inactive,inactive,inactive,inactive,inactive,inactive,inactive,inactive,inactive,inactive,–,inactive,inactive,inactive,inactive,–,–,–,–
CCCCCc1ccc(Cl)cc1,inactive,inactive,inactive,inactive,inactive,inactive,inactive,inactive,inactive,inactive,inactive,inactive,inactive,inactive,inactive,inactive,–,–,–
CCCCCCCCCCOC(=O)c1ccccc1C(=O)OCCCCCCCC,inactive,inactive,inactive,inactive,inactive,inactive,inactive,inactive,inactive,inactive,inactive,inactive,–,inactive,inactive,inactive,–,–,inactive
Cc1ccc(N/N=c2\c(=O)cc/c(=N\Nc3ccc(S(=O)(=O)O)cc3)c2=O)c(C)c1,34.4 µM (active),inactive,inactive,inactive,inactive,inactive,inactive,inactive,inactive,inactive,30.6 µM (active),inactive,27.3 µM (active),inactive,54.5 µM (active),–,–,–,–
Nc1ccc(NCCO)c([N+](=O)[O-])c1,30.6 µM (active),inactive,inactive,inactive,inactive,inactive,inactive,inactive,inactive,inactive,–,inactive,43.3 µM (active),inactive,48.6 µM (active),inactive,–,–,–
CCC(CC)C(C)CCOC(C)=O (stereo not drawn),inactive,inactive,inactive,inactive,inactive,inactive,inactive,inactive,inactive,inactive,inactive,inactive,inactive,inactive,inactive,inactive,–,–,inactive
O=C(O)Cc1ccccc1Nc1c(Cl)cccc1Cl,inactive,inactive,inactive,inactive,inactive,inactive,inactive,inactive,inactive,–,inactive,inactive,inactive,inactive,inactive,inactive,–,–,inactive
OC[C@@H](O)[C@@H](O)CO,inactive,inactive,inactive,inactive,inactive,inactive,inactive,inactive,inactive,inactive,inactive,inactive,inactive,inactive,inactive,inactive,–,–,inactive
